Test results: PubChem BioAssay AID2073 (Sanford-Burnham Center for Chemical Genomics, 2009)
Out of some 290,000 compounds screened, about 570 (0.2%) were called active. Not shown: some 1% with an inconclusive outcome. No stated cut-off is given here; in the data, active means inhibition mostly above about 51% (no sharp cut-off); inconclusive means no clear call, values can overlap the other calls; inactive means mostly below about 53%. The list comes from a sample in which actives are over-represented; it also holds similar structures and randomly drawn compounds.

Target: Voltage-dependent N-type calcium channel subunit alpha-1B (Homo sapiens) (UniProt Q00975)
Sequence (Q00975 whole entry, looked up): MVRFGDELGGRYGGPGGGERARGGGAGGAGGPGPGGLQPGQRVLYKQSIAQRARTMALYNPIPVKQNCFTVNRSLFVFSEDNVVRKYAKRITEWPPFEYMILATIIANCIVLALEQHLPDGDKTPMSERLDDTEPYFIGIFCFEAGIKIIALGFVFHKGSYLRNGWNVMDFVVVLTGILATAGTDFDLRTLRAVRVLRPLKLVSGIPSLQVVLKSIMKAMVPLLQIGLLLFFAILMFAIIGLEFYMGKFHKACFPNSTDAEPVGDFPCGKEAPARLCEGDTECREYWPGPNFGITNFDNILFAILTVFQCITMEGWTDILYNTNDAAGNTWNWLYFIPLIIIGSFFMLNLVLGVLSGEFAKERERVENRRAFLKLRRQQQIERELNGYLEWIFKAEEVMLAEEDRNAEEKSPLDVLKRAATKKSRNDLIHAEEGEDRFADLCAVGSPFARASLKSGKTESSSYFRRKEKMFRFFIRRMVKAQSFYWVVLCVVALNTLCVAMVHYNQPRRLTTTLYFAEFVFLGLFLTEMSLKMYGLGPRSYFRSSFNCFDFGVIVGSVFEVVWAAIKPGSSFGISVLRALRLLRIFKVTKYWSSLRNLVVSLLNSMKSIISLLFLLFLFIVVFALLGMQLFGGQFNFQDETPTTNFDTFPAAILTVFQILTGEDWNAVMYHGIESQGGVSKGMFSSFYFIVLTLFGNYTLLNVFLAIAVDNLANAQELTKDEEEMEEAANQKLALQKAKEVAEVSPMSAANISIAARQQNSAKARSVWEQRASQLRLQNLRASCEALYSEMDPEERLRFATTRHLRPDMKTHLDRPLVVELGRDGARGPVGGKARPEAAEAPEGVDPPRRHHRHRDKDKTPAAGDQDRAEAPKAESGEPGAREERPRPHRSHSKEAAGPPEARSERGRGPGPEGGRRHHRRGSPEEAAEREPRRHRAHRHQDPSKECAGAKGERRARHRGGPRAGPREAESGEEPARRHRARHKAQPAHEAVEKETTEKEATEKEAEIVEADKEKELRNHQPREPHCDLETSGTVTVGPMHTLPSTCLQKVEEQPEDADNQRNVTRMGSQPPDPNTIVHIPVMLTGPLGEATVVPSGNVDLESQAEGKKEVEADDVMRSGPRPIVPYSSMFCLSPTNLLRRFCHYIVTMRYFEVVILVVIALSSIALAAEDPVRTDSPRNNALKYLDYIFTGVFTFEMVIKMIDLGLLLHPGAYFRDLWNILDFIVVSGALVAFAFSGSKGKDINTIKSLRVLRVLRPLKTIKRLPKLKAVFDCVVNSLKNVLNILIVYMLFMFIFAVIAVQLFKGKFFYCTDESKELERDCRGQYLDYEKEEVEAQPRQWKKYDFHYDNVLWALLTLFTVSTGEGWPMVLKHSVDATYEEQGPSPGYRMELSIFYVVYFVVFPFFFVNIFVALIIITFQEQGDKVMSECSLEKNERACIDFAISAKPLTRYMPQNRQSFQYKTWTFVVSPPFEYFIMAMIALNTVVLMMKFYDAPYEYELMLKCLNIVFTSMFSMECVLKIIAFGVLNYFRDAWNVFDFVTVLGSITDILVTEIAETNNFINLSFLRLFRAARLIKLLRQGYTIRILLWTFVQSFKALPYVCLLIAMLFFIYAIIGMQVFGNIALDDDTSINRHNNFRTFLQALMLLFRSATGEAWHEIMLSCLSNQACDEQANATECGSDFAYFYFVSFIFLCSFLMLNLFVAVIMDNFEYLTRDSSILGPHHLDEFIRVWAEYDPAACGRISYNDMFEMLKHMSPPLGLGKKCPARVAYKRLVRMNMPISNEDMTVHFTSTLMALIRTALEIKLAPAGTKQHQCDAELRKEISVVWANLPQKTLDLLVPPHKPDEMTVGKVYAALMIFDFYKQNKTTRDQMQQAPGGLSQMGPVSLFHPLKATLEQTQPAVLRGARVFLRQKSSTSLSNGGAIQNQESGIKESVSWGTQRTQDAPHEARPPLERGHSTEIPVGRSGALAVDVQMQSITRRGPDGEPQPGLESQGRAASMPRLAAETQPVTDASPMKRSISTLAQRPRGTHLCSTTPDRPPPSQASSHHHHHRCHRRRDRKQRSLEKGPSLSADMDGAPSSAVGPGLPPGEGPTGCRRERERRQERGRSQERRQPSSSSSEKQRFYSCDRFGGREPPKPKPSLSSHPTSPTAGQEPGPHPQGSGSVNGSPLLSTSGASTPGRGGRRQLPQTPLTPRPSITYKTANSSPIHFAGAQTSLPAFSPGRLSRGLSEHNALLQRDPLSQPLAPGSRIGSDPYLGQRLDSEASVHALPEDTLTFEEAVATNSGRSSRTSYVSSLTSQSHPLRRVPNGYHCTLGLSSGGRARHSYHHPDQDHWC
Experiment: disruptors of CaV2.2 binding to Mint1 – biochemical, HTRF (AID 2073)
Details: HTRF protein-protein interaction, Mint1-CaV2.2, at 20 µM, stronger effect = higher value
[1] = measured here: average of repeat tests

| Compound | inhibition | inhibition [1] |
| --- | --- | --- |
| CCOC(=O)c1cn2nc(Oc3cccc(F)c3)ccc2n1 | 4.6% (inactive) | – |
| Cc1cccc(C)c1N1C(=O)CC(N(O)c2ccccc2)C1=O (stereo not given) | 4.8% (inactive) | – |
| Cc1cccc(/C=N/NC(=O)NC2CCCCC2)c1 | -3.7% (inactive) | – |
| Cc1ccc(-n2ncc3c2CCCC3NC(=O)CCc2c(C)noc2C)cc1C (stereo not given) | 16.6% (inactive) | – |
| CC1=Nc2nc(N3CCCCC3)c(C#N)c3c4c(nc(c23)N1)N(c1ccc(C(C)C)cc1)C(=O)C4 | 54.8% (active) | – |
| Cc1ccc(NC(=O)c2cc(N3C(=O)C=CC3=O)ccc2N2CCOCC2)cc1Cl | -7.4% (inactive) | – |
| Cc1[nH]cnc1C(=O)N/N=C/c1ccc([N+](=O)[O-])s1 | -7.6% (inactive) | – |
| O=C1C2C3C=CC(C3)C2C(=O)N1c1ccc(-c2nc3ccccc3o2)cc1 (stereo not given) | 15.5% (inactive) | – |
| Cn1nc(C(F)(F)F)c(-c2ccc(Br)cc2)c1NC(=O)c1nccnc1C(=O)O | 0.4% (inactive) | – |
| Cc1ccccc1/C=C1\SC(=S)N(/N=C/c2cc([N+](=O)[O-])ccc2O)C1=O | 5.4% (inactive) | – |
| Cc1sc(NC(=O)CN(Cc2ccc(F)cc2)C(=O)C(C)C)c(C(N)=O)c1C | -9.6% (inactive) | – |
| CN(C)C(=O)CCC(=O)N1CCCC(N2CCN(c3cccc(C(F)(F)F)c3)CC2)C1 (stereo not given) | 5.4% (inactive) | – |
| O=C1NN(c2ccccc2)C(=O)/C1=C\c1ccc(-c2cc([N+](=O)[O-])ccc2O)o1 | 31.4% (inactive) | – |
| Cc1ccc(S(=O)(=O)N(C)CC(=O)OCC(=O)N2CCCC2=O)cc1 | -12.9% (inactive) | – |
| O=c1cnnc(Nc2cccc(C(F)(F)F)c2)[nH]1 | 2.4% (inactive) | – |
| O=C(/C=C/c1ccc2c(c1)OCO2)Nc1nc(-c2ccc(F)cc2F)cs1 | 9.1% (inactive) | – |
| Cc1ncc(CO)c(/C=N/NC(=S)Nc2cccc(Cl)c2)c1O | 53.7% (active) | – |
| Cc1cc(C)c(C#N)c(N2CCN(S(=O)(=O)Cc3ccccc3)CC2)n1 | 1% (inactive) | – |
| Fc1ccc(N=Cc2ccc[nH]2)cc1 | -9.3% (inactive) | – |
| CCOC(=O)c1ccc(N2C(=O)c3n[nH]c(-c4ccco4)c3C2c2cccc([N+](=O)[O-])c2)cc1 (stereo not given) | 27.2% (inactive) | – |
| C=CC#CC1(O)CC(C)[N+](C)(C)CC1C (stereo not given) | 17.6% (inactive) | – |
| Cc1ccc(NC(=O)c2ccccc2)cc1 | -4.2% (inactive) | – |

| Compound | inhibition | inhibition [1] |
| --- | --- | --- |
| O=c1c2c([N+](=O)[O-])cc([N+](=O)[O-])cc2sn1Cc1ccccc1 | 43.2% (inactive) | – |
| COc1ccc(OC)c(Nc2nc(=O)c3cccnc3s2)c1 | 81.8% (active) | – |
| N=C1C(c2nc(-c3ccc(Br)cc3)cs2)=C(O)CN1NC(=O)c1ccc([N+](=O)[O-])cc1 | 34.5% (inactive) | – |
| COc1ccc(N2C(=O)C(Cl)=C(N3CCCC3)C2=O)cc1 | 19.5% (inactive) | – |
| CS(=O)(=O)N(CC(=O)Nc1ccc2c(c1)OCCO2)Cc1ccc(Cl)cc1 | -3.3% (inactive) | – |
| C[C@H]1[C@H](C)CC[C@]2(C)CC[C@]3(C)C(=CC[C@@H]4[C@@]5(C)CC[C@@H](O)[C@](C)(C(=O)O)[C@@H]5CC[C@]43C)[C@H]12 | 77% (active) | – |
| COCCNC(=O)C(c1ccc(OC)cc1)N(CCOC)C(=O)CCC(=O)Nc1nccs1 (stereo not given) | -3.6% (inactive) | – |
| Clc1cccc(Cl)c1CNc1ccc(N2CCCC2)cc1 | 31.8% (inactive) | – |
| COc1cc2c(cc1NC(=O)C(C)N1CCN(S(=O)(=O)c3ccc(C)c(C)c3)CC1)oc1ccccc12 (stereo not given) | 12.7% (inactive) | – |
| CCc1ccc(C2CC(=O)N3CN(c4ccccc4)CSC3=C2C#N)cc1 (stereo not given) | 88% (inactive) | 42.4% |
| Brc1ccc(C2=Nc3cccc4cccc(c34)N2)o1 | -20.5% (inactive) | – |
| COc1cc(/C=C/c2ccc3cccc(O)c3n2)ccc1O | 21.1% (inactive) | – |
| CCOc1cccc(NC(=O)c2cccc(F)c2)c1 | 2.7% (inactive) | – |
| O=C(Nc1nc(-c2cccnc2)cs1)c1ccc([N+](=O)[O-])cc1 | 19% (inactive) | – |
| CC(C)n1c(=S)[nH]c2c1c(=O)[nH]c(=O)n2C | -95.1% (inactive) | – |
| COc1ccc(/C=C2\SC(N3CCCCC3)=NC2=O)cc1 | 3.8% (inactive) | – |
| CN(C(=S)Nc1ccc(SC(F)F)cc1)C(c1ccccc1)c1ccccc1 | -7.4% (inactive) | – |
| CCn1cc(C(=O)O)c(=O)c2cc(F)c(N/N=C/c3ccccc3[N+](=O)[O-])cc21 | 58.8% (active) | – |
| OC[C@@H]1CCCN1Cc1cn(-c2ccccc2)nc1-c1ccc2c(c1)OCO2 | 8.1% (inactive) | – |
| CCN(CC)S(=O)(=O)c1ccc(C(=O)Nc2ccc3c(c2)OCO3)cc1 | 9.9% (inactive) | – |
| O=C(Nc1cccc(Cl)c1)Nc1nnc(-c2ccncc2)s1 | 56.2% (active) | – |
| COc1cccc2nc3cc(C)c(C)cc3nc12 | 23.4% (inactive) | – |

| Compound | inhibition | inhibition [1] |
| --- | --- | --- |
| N#C/C(=C\c1ccc(C(=O)O)cc1)c1nc2sc3c(c2c(=O)[nH]1)CCCC3 | 73.5% (active) | – |
| COc1cc(/C=C(\C#N)c2nc3ccccc3s2)cc([N+](=O)[O-])c1O | 40.5% (inactive) | – |
| FC(F)(F)Oc1ccc(NC(=S)NCCCN2CCOCC2)cc1 | -16.9% (inactive) | – |
| O=C(/C=C\c1ccco1)c1ccc(NC(=O)c2ccco2)cc1 | 68.1% (inactive) | 4% |
| CCCc1ccc(-c2cc(C(=O)N/N=C/c3ccc([N+](=O)[O-])o3)c3ccccc3n2)cc1 | 27.9% (inactive) | – |
| O=C(COc1ccccc1[N+](=O)[O-])N/N=C/C=C/c1ccco1 | 4.5% (inactive) | – |
| Cc1ccc(OCC(=O)N/N=C/C=C/c2ccco2)cc1 | 53.6% (inactive) | 27.1% |
| C[C@H]1[C@H](C)CC[C@]2(C(=O)O)CC[C@]3(C)C(=CC[C@@H]4[C@@]5(C)C[C@@H](O)[C@H](O)C(C)(C)[C@@H]5CC[C@]43C)[C@H]12 | 45.4% (inactive) | – |
| COc1cccc2c(=O)c3cccc(N)c3[nH]c12 | 52.3% (active) | – |
| CCOc1ccc(N2C(=O)CC(S/C(N)=N/N=C/c3cccs3)C2=O)cc1 (stereo not given) | 10.6% (inactive) | – |
| CC1CC(C)CN(C(=O)c2ccc3c(c2NCCO)C(=O)c2ccccc2C3=O)C1 (stereo not given) | 59% (active) | – |
| O=C(NCCCN1CCOCC1)c1sc2cc(F)ccc2c1Cl | -0.7% (inactive) | – |
| CCOc1cc(C2CC(=O)NC(SCC)=C2C#N)ccc1O (stereo not given) | 5.2% (inactive) | – |
| CN1CCN(C(CC(=O)Nc2cccc(O)c2)C(=O)O)CC1 (stereo not given) | 0.5% (inactive) | – |
| O=C(O)C=C1CCN(c2ncc(C(F)(F)F)cc2Cl)CC1 | 13.7% (inactive) | – |
| Cc1ccc(/C(C#N)=C\c2ccc(N3CCOCC3)o2)cc1 | 43.4% (inactive) | – |
| COc1cccc(C2CC(=O)N3CN(c4cccc(Cl)c4C)CSC3=C2C#N)c1OC (stereo not given) | 73.5% (active) | – |
| CN1/C(=C/C(=O)C2CC2)C(C)(C)c2ccccc21 | 3.3% (inactive) | – |
| O=C(NCc1ccco1)c1cnc2ccccn2c1=O | 0.3% (inactive) | – |
| CCn1ccnc1CN(C)C(=O)c1ccc(OC2CCN(CCc3ccccc3)CC2)cc1 | 6.5% (inactive) | – |
| O=C(/C(=N/N=C/c1ccc(O)c(O)c1)c1ccccc1)c1ccccc1 | -21.8% (inactive) | – |
| COc1c(S(=O)(=O)NCCCn2ccnc2)ccc(Cl)c1Cl | -0.3% (inactive) | – |

| Compound | inhibition | inhibition [1] |
| --- | --- | --- |
| Cc1ccc(-c2[nH]c(-c3ccc(C(=O)O)cc3)nc2-c2ccccc2)cc1 | 47.8% (inactive) | – |
| Cc1ccc2c(c1)C1C=CCC1C(C(=O)O)N2 (stereo not given) | 39.2% (inactive) | – |
| O=C(NCC1CCCO1)/C(=C/c1ccccc1)NC(=O)c1ccccc1 (stereo not given) | -11.4% (inactive) | – |
| C=CCNC(=O)/C(C#N)=C/c1cn(-c2ccccc2)nc1-c1ccc(OC)c([N+](=O)[O-])c1 | 25.3% (inactive) | – |
| CCOCCn1c(=NC(=O)c2cc(Cl)sc2Cl)sc2cc(S(N)(=O)=O)ccc21 | 53.8% (active) | – |
| CCOC(=O)C1=C(O)c2ccccc2C(=O)/C1=C\c1ccc(C)cc1 | 49.4% (inactive) | – |
| Cn1c(N)c(C(=O)COC(=O)c2cc(-c3ccco3)nc3ccccc23)c(=O)n(Cc2ccccc2)c1=O | 58.1% (active) | – |
| N=C1C(c2nc3ccccc3s2)=C(O)CN1NC(=O)c1ccccc1[N+](=O)[O-] | 14.9% (inactive) | – |
| COc1ccc(N2C(=O)NC(=O)C2=O)cc1 | -3.9% (inactive) | – |
| O=C(Nc1ccc2nc(-c3ccco3)c(-c3ccco3)nc2c1)N1CCN(c2ccccn2)CC1 | 84.9% (active) | – |
| CC(/C=N/NC(=O)c1cc(-c2ccc(Cl)cc2)nc2ccccc12)=C\c1ccco1 | 37.8% (inactive) | – |
| CC(C)OC(=O)c1cc2c(ccn2-c2ccc(F)cc2)n1CC(=O)N1CCN(C(=O)c2ccco2)CC1 | 40.4% (inactive) | – |
| CC(C)(C)NC(=O)CN(C(=O)C1(C)CC(=O)N=C2C=CC=CN21)C1CCCC1 (stereo not given) | 9.2% (inactive) | – |
| CCCN1C2=NCCN2c2ccccc21 | 2.5% (inactive) | – |
| O=C(COC(=O)c1ccc(S(=O)(=O)Nc2ccccc2)cc1)NCc1ccco1 | -1.1% (inactive) | – |
| N#CC1=C(N)Nc2ncnn2C1c1ccc([N+](=O)[O-])cc1 (stereo not given) | -11.4% (inactive) | – |
| NS(=O)(=O)c1ccc(N=Nc2c(O)ccc3ccccc23)cc1 | 64.4% (active) | – |
| COc1ccc(CN2C(=O)Cc3c2nc(N)c2c(N)nc(N4CCCCC4)c(C#N)c32)cc1 | 24.2% (inactive) | – |
| CCOC(=O)c1sc2nc3c(SCC(=O)O)cc(C(=O)c4cc(F)ccc4O)cn3c(=O)c2c1C | 18.6% (inactive) | – |
| COCC(=O)NNC(=O)c1ccccc1OC | -3.5% (inactive) | – |
| O=c1cc(O)c2sc(Nc3ccc(F)c(Cl)c3)nc2[nH]1 | 86.3% (active) | – |
